Screening data (PubChem BioAssay)
Only some compounds are listed: those with a hit (about 1.4% of all), similar ones and a draw of the others.
MRP reversal: reversal of MRP1-mediated doxorubicin resistance, primary screen, H69AR cells, doxorubicin co-treatment; AID 602, 2007; differential viability (reversal), % at 10 µM; hit rate 0.04% among 85,000; H69AR cells + 2 uM doxorubicin, CellTiter-Glo, 72 h;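 active = viability drop by adding the cancer drug above about 55%, with treated viability meeting a 40% cutoff, limit read from the data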;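 also: viability without doxorubicin minus viability with 2 µM doxorubicin for each compound; larger differential means the compound sensitizes cells more to doxorubicin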
sdo1 growth: growth rescue of sdo1-depleted yeast, primary screen, S. cerevisiae, bone marrow failure model; hit rate 0.21% among 140,000; z-score at 10 µM; S. cerevisiae sdo1-depleted JHY4D growth rescue, OD600 30 h; hits give high values; pdr5 snq2 efflux-pump mutant strain;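 active = z-score above 3 at both the 24 hr and the 30 hr optical density reads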;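 also: z-score against mean and SD of all compound wells on the same plate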
HUVEC tox IL1B: cytotoxicity in IL-1B stimulated HUVEC, primary screen, cytotoxicity control for IL-1B NFkB translocation project, imaging, Hoechst nuclear count, IL-1B stimulus | AID 845, 2007 | cell count reduction, % at 2 µM | hit rate 0.41% among 94,000 | HUVEC cell count loss;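 active = cell count reduction more than 3 SD above the screen-wide mean, cut at about 70% in these data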;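 also: normalized per plate to untreated control cells as the no-loss baseline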
MRP-1 activ: H69AR viability gain despite doxorubicin, primary screen, MRP-1 activator project, H69AR cells, CellTiter-Glo; viability rescue; hit rate 0.61% among 140,000; viability increase, % at 10 µM; AID 799, 2007;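 active = viability gain under doxorubicin at or above a set limit, the compound median plus 3 SD, cut at about 4.7% in these data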;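 also: MRP-1 overexpressing cells given doxorubicin 25 µM after compound pretreatment; 18-22 h compound pretreatment then 72 h with doxorubicin before readout; 0% = doxorubicin-only wells and 100% = vehicle-treated cells without doxorubicin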
NFkB transloc inh: inhibitors of IL-1B driven NFkB p65 nuclear import, primary screen, imaging, HUVEC, IL-1B stimulus, high-content imaging | HUVEC IL-1B NFkB p65 nuclear translocation imaging | AID 796, 2007 | inhibition, % at 2 µM | hit rate 0.43% among 94,000;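 active = inhibition above about 30% together with a positive call from visual inspection of the well image, limit read from the data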;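 also: nuclear over cytoplasmic p65 intensity ratio measured by imaging; 0% = IL-1B stimulated DMSO wells and 100% = unstimulated DMSO wells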
IL1B NFkB pot: enhancers of NFkB p65 translocation in HUVEC – imaging, IL-1B stimulus, high-content imaging, primary screen. AID 819, 2007. hit rate 0.3% among 94,000. activation, % at 2 µM. HUVEC IL-1B NFkB p65 nuclear translocation imaging;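 active = activation above 40%, about the mean plus 3 SD, also judged a hit on visual image review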;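 also: percent activation is computed from the nuclear over cytoplasmic p65 intensity ratio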
SDO1 rescue DR: SDO1-depleted yeast growth rescue, concentration-response, diseases of bone marrow failure, JHY4D, OD600 | shares compounds with sdo1 growth | S. cerevisiae JHY4D (SDO1-depleted) growth rescue, 30 h; hits give high values; efflux-deficient strain, SNQ2 and PDR5 mutated | OD recovery (no concentration beside the values) | hit rate 44% among 440;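 active = yeast growth recovered at 30 hours, either rising with dose fitted slope above 0.001 or with average optical density gain above 0.07, some results past the limit were not filed as active; inactive = growth falling with dose or no effect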;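 also: gain in OD600 from 0 h to 30 h averaged across all seven doses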
* hit, by the source's call; x = no result shown.

SMILES | MRP reversal | sdo1 growth | HUVEC tox IL1B | MRP-1 activ | NFkB transloc inh | IL1B NFkB pot | SDO1 rescue DR
Cc1ccc(-n2nnnc2SCC(=O)Nc2nc(-c3ccc(F)cc3)cs2)cc1C | x | 0.64 | -4 | -5 | -7 | 7 | 0.029
COC(=O)c1c(C)[nH]c(C(=O)/C=C/c2ccccc2)c1C | x | 0.03 | x | -5 | x | x | x
CCOC(=O)C1(O)CC(C)=NN1C(=O)c1cccc(Cl)c1 (stereo not given) | x | 1.1 | x | -2 | x | x | x
O=C(CSc1nnc(-c2ccc(S(=O)(=O)N3CCCC3)cc2)o1)NCc1ccco1 | -16 | 2.6 | -8 | -1 | -8 | 8 | 0.038
Cc1ccccc1Cn1c(-c2cncs2)nc2ccccc21 | -6 | -0.75 | 17 | -1 | 1 | -1 | x
CCOC(=O)c1c(/N=C/N(C)C)sc(/C=N/Nc2ccccc2)c1-c1ccc(Cl)cc1 | x | 0.09 | x | -3 | x | x | x
CCOc1cc(C#N)c(NC(=O)c2cccnc2)cc1OCC | x | 1.4 | 6 | -4 | 4 | -4 | 0.058
O=C(C1COc2ccccc2O1)N1CCN(c2ccccc2F)CC1 (stereo not given) | 17 | 3.1* | -11 | -1 | 1 | -1 | 0.11*
O=C1N/C(=N\N=C\c2cccs2)SC1Cc1ccc(Cl)cc1Cl (stereo not given) | x | 0.3 | x | -5 | x | x | x
CCOC(=O)C(NC(=O)OC(C)C)(Nc1nccs1)C(F)(F)F (stereo not given) | -11 | 13* | 2 | 1 | 3 | -3 | 0.088*
O=[n+]1cc(-c2ccc(Cl)cc2)n([O-])c2c1CCCCC2 | x | 0.51 | x | -2 | x | x | x
COc1ccc(CCN2C(=O)c3cccc4c(C(=O)N5CCCCC5)ccc(c34)C2=O)cc1OC | x | 0.3 | x | -1 | x | x | 0.051
COc1ccc(OCCNC(=O)/C=C/c2ccc([N+](=O)[O-])cc2)cc1 | x | 15* | x | -2 | x | x | 0.038
Nc1cc(-c2ccc(Br)cc2)[nH]n1 | x | 5.4* | x | -2 | x | x | 0.096*
COC(=O)c1cn(NC(=O)/C=C/c2cc(OC)ccc2OC)c(=O)c2ccccc12 | x | 0.53 | x | -2 | x | x | x
O=C(NCc1cccs1)c1nc2ncccn2n1 | 10 | 3* | -19 | -2 | -3 | 3 | 0.032
COC(=O)Cn1cc(/C=N/NC(=O)c2ccc(C#N)cc2F)c2ccccc21 | x | 4* | 26 | -3 | 2 | -2 | 0.069
CCOC(=O)c1cccnc1SCC(=O)NC(C)CC (stereo not given) | 8 | 2 | 0 | -1 | -6 | 6 | 0.09*
CNC(=S)N1C2CCC1CC(NC(=O)NC13CC4CC(CC(C4)C1)C3)C2 (stereo not given) | x | 0.82 | -44 | 0 | 2 | -2 | x
CN1CCN(C(=S)c2ccc(OCC(=O)Nc3cccc(C(F)(F)F)c3)cc2)CC1 | x | -0.05 | x | -4 | x | x | x
CCN(CC)S(=O)(=O)c1ccc(NC2c3ncccc3C(=O)N2Cc2ccccc2)cc1 (stereo not given) | x | 10* | x | -4 | x | x | 0.036
CCC(=O)N(Cc1c(C)nn(-c2ccccc2)c1Cl)c1ccc(Cl)cc1 | x | -0.88 | x | -2 | x | x | x
O=C(COC(=O)c1cccc2ccccc12)NCCCc1ccccc1 | x | 11* | x | 0 | x | x | 0.051
COc1ccc(C(=O)Cc2nnc(C)s2)cc1 | x | 0 | x | -1 | x | x | x
CC1CCN(c2ccc(C(=O)NCc3ccco3)cc2[N+](=O)[O-])CC1 | x | 11* | x | -2 | x | x | 0.095*
N#Cc1cc2c(nc1SCC(=O)Nc1sc3c(c1C#N)CCC3)CCC2 | -27 | 1.1 | 15 | -4 | 9 | -9 | 0.024
Cc1onc(-c2c(F)cccc2Cl)c1C(=O)NC1CCSC1=O (stereo not given) | 2 | 5* | -17 | 5 | -3 | 3 | 0.059
CCC(C)[C@H](NC(=O)NCCCN1CCOCC1)C(=O)OC (stereo not given in full) | 5 | 5.6* | 5 | 0 | 12 | -11 | 0.065
